Compound activity as filed in PubChem.
These entries were drawn from the full list.
aSyn UTR act = Activators via SNCA 5'UTR binding, MLPCN | AID 1814 | actives 7.1% (n = 300,000) | alpha-synuclein 5'UTR reporter, activators screen | activity score, % (tested at 7.5 µM), hits read low; in the data active means activity score below about -60%
* hit, by the source's call.

SMILES | aSyn UTR act
Cc1cc(C)n(-c2ccc(C(=O)Nc3ccc4c(c3)OCCO4)cc2)n1 | -100.6*
CCCCc1ccc(-c2nc(N)n[nH]2)cc1 | -99.7*
C=CCNc1oc(-c2ccc(OC)cc2)nc1C#N | -135.2*
C=CCNC(=O)COc1ccc(Br)cc1Cl | -102.8*
O=C(CCS(=O)(=O)c1cccs1)N1CCCC1 | -124.5*
COc1ccc2oc(C(=O)OCC(=O)NCCN3C(=O)CSC3=O)c(C)c2c1 | -70.5*
COc1cccc(/C=N/N=C(\N)c2nonc2N)c1O | -105.4*
CC(C)Sc1nc2ccc(N3C(=O)C4CCCCC4C3=O)cc2s1 (stereo unspecified) | -126.5*
COc1ccc(NC(=O)Nc2cccc(OC)c2)cc1 | -134.0*
Clc1ccc(Cn2ccc(C3CC3)n2)cc1 | -94.6*
Cc1cccc(N(C(=O)c2nsc(Cl)c2Cl)C(C(=O)NC2CCCC2)c2ccc(O)cc2)c1 (stereo unspecified) | -82.1*
CCCc1ccc2oc(C(=O)NCc3nnc(C)o3)c(C)c2c1 | -127.9*
CCOC(=O)c1cc2c(=O)c3cc(C)ccc3oc2nc1C | -113.9*
Cc1cc(C(=O)CSc2nnnn2C)c(C)n1C1CC1 | -68.6*
Oc1ccc(-c2csc(Nc3ncccn3)n2)c(O)c1 | -165.4*
Fc1ccc(CSc2nnc(-c3cccs3)o2)cc1 | -88.3*
COc1ccc(-c2coc3cc(OC(=O)N4CCOCC4)ccc3c2=O)cc1 | -67.2*
COc1cc(Cl)ccc1OCc1cc(C(=O)N2CCCC(OC)C2)no1 (stereo unspecified) | -147.5*
CN(C(=O)c1ccco1)c1nc(-c2ccc(Cl)cc2)cs1 | -139.8*
Cc1ccc(/C=N/n2cnc3sc(-c4ccccc4)cc3c2=O)o1 | -109.5*
CCOc1ccccc1-c1nc(-c2ccc(C)nc2OC)no1 | -207.0*
CSc1ccc(-c2nc(CSCC(=O)N3CCOCC3)c(C)o2)cc1 | -77.5*
O=C(NC1CCCCC1)c1ccc2c(c1)OCCO2 | -82.4*
COCCNC(=O)c1ccc(-c2csc(C)n2)cc1 | -64.0*
CCOC(=O)Oc1ccc2c(=O)c(Oc3cccc(C)c3)coc2c1 | -75.1*
SMILES | aSyn UTR act
O=C(Cn1nc(-c2ccccc2)c2ccccc2c1=O)Nc1ccccn1 | -66.3*
Nc1nnc(CC(=O)N/N=C/c2cccc(OCCOc3ccccc3)c2)s1 | -119.9*
Cc1ccc(O)c(CNc2cnc3ccccc3c2)c1 | -99.7*
Oc1ccc(/C=N/Nc2ccnc3cc(Cl)ccc23)cc1O | -78.5*
Cc1ccccc1-c1noc(-c2cccs2)n1 | -250.6*
O=C(Nc1nnc(-c2ccccc2Cl)o1)c1cccnc1 | -94.2*
CCN1C(=O)/C(=C/N2CCc3ccccc32)SC1=S | -189.7*
Cc1nc(C)c(-c2csc(Nc3ccc(F)cc3)n2)s1 | -152.2*
CCn1nc(C(=O)OCC(=O)Nc2nc(-c3ccc(OC)cc3)cs2)c2ccccc2c1=O | -115.8*
CCSc1nnc(NC(=O)c2ccccn2)s1 | 66.7
O=[N+]([O-])c1ccc(-n2cc(-c3ccccc3)nn2)cc1 | -79.6*
COc1ccc(/C=C/C(=O)c2c(C)nc3ccccn23)cc1 | -307.6*
COc1ccc(/C=C/C(=O)c2ccoc2)cc1 | -62.4*
O=C(Nc1ccc(Cl)cc1)OCc1ccccn1 | -134.0*
CC(C)c1ccc(C(=O)Nc2cccnc2)cc1 | -96.0*
COc1cc2c(cc1NC(=O)Nc1ccccc1)oc1ccccc12 | -66.8*
Cc1ccc(NC(=O)CN2C(=O)N/C(=C/c3ccc(N4CCOCC4)cc3)C2=O)cc1 | -118.0*
CCN1/C(=C\C=C2\C(=O)N(C)C(=S)N2C)Sc2ccccc21 | -81.2*
c1ccc2[nH]c(-c3ccnc4ccccc34)nc2c1 | -95.9*
Nc1nonc1-c1noc(CCCN2C(=O)c3ccccc3C2=O)n1 | -107.8*
CCOC(=O)c1cc2nc(Nc3ccc(OC)cc3)sc2s1 | -83.2*
COc1ccc(-n2c(=S)[nH]c3cc(C(=O)Nc4ccc(F)cc4)ccc3c2=O)c(OC)c1 | -141.9*
Cn1c(=O)n(C)c2cc(NC(=O)CCl)ccc21 | -180.0*
Cc1[nH]n(C(N)=S)c(=O)c1N=Nc1cccc(Cl)c1 | -126.4*
COc1cccc(Oc2ccc(C(F)(F)F)cc2N)c1 | -104.2*
SMILES | aSyn UTR act
Cc1cccc(NC(=O)c2ccc3c(c2)OCCO3)c1C | -113.3*
O=C1c2ccccc2CN1CCSC(=S)N1CCOCC1 | -105.3*
O=[N+]([O-])c1cccc(-c2cn3ccccc3n2)c1 | -92.8*
Cc1ccc(NC(=O)Nc2ccccc2CC[N+](=O)[O-])cc1 | -79.5*
Cc1cccc(-n2c(C)cc(C(=O)NC3CCCCC3)c2C)c1 | -75.7*
CSc1ccccc1NC(=O)COc1ccc(Cl)cc1C | -63.2*
Cc1nc(SCc2ccc(OCCC(C)C)cc2)n[nH]1 | -70.5*
Cc1ccc(-n2c(-c3ccc(Br)cc3)c[n+]3c2CCc2ccc4cccnc4c2-3)cc1 | 85.9
Cc1ccc(N2CN=C(c3ccccc3)NC2=S)cc1 | -113.4*
CCOC(=O)/C(C#N)=C/c1c(N2CCN(c3ccccc3)CC2)nc2ccccn2c1=O | -62.1*
Cc1ccc(NC(=O)Nc2ccccc2)cc1[N+](=O)[O-] | -145.2*
O=C(Nc1cccc([N+](=O)[O-])c1)Nc1cccs1 | -110.3*
Cc1nc2c(oc3ccccc32)c(=O)o1 | -84.5*
O=C(Nc1cccs1)Nc1ccc(F)cc1F | -119.1*
Cc1ccc(-c2nc(-c3ccncc3)no2)cc1Cl | -98.7*
Cc1c(C(=O)NCCCN2CCCCC2)oc2ccc3c(c12)C(O)CC1(CCCCC1)O3 (stereo unspecified) | 76.0
Cc1cccnc1NC(=S)Nc1ccc(F)cc1F | -74.4*
CCOc1ccc(NC(=O)c2ccc(Br)o2)c([N+](=O)[O-])c1 | -128.7*
CCc1ccc(C(=O)c2cncc(Br)c2)cc1 | -63.0*
COc1cc(C(=O)Oc2ccccc2/C=N/NC(=O)c2ccc(C)c(Cl)c2)cc(OC)c1OC | 84.3
CCC(=O)Nc1ccccc1C(=O)C(=O)Nc1ccccc1 | -69.5*
O=C(CSc1n[nH]c(-c2ccccn2)n1)Nc1cccc(Cl)c1 | 86.4
CCCn1c(NC(=O)c2ccc([N+](=O)[O-])o2)nc2ccccc21 | -88.5*
O=C(CCCc1ccccc1)Nc1ccccc1[N+](=O)[O-] | -111.8*
COc1ccc(OC)c(/C=C/C(=O)c2ccc3c(c2)OCCO3)c1 | -155.8*
SMILES | aSyn UTR act
CCCn1c(CNc2ccc(Br)cc2)nc2ccccc21 | -118.5*
O=C(OCc1nc2ccccc2s1)C1CCN(C2=NS(=O)(=O)c3ccccc32)CC1 | -97.6*
O=C(Nc1nc(-c2ccccn2)cs1)c1cc(Cl)ccc1[N+](=O)[O-] | 115.9
O=C(/C(C=Nc1ccc(F)cc1)=C(/O)c1ccco1)C(F)(F)F | -112.9*
COc1cc(C#CC#CCN2CCCCC2)ccc1O | -80.7*
COc1ccc(S(=O)(=O)N2CCN(C(=O)c3ccc([N+](=O)[O-])o3)CC2)cc1 | -78.2*
CCOc1ccc(NC(=S)Nc2cccc3ccccc23)cc1 | -63.4*
COCCNC(=O)C(c1ccncc1)N(C(=O)c1sc(C)nc1C)c1cccc(C)c1 (stereo unspecified) | -90.0*
O=C(NC1CCCCC1)c1cc(-c2ccc(Cl)cc2)on1 | -114.7*
